ALDH1A1 inh: qHTS Assay for Inhibitors of Aldehyde Dehydrogenase 1 (ALDH1A1). Potency, µM (titrated, usually from 75.3 µM), usual class: inhibitors. Purified ALDH1A1, NADH fluorescence, propionaldehyde substrate. 7.3% of 220,000 active. Aldehyde dehydrogenase 1A1 (Homo sapiens), P00352. AID 1030, 2008; active = well fitted inhibition curve with a large enough effect, not every such curve was filed as active; inconclusive = small, poorly fitted or top-dose-only effect, or another doubt; inactive = no such curve, though single readings can be large or run the other way
Target sequence (P00352 whole entry, looked up): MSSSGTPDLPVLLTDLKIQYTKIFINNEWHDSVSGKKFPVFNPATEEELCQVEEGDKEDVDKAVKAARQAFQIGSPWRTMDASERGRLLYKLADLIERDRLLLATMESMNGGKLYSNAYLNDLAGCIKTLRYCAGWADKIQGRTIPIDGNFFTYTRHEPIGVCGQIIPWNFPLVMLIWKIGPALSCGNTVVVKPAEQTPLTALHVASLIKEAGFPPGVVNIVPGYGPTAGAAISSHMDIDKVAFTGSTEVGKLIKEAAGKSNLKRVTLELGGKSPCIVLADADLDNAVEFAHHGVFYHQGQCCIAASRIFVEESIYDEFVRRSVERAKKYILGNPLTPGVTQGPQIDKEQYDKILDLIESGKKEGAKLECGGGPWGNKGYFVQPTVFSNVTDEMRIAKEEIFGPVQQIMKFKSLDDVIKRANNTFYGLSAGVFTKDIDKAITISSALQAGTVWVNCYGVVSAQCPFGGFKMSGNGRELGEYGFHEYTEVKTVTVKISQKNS
PLK1 PBD inh: qHTS for Inhibitors of PLK1-PDB (polo-like kinase 1 - polo-box domain): Primary Screen. Serine/threonine-protein kinase PLK1 (Homo sapiens), P53350. Plk1 PBD binding of FITC phosphopeptide, fluorescence polarization. Potency, µM, hits mostly inhibitors. 2.8% of 360,000 active. AID 720504, 2013; note: series mostly up to about 57 µM; nearly all actives have a fitted effect of over 65% in size
Gal4-VP16 FLuc: VP16 counterscreen qHTS for inhibitors of ROR gamma transcriptional activity. AID 2546, 2010. Drosophila S2 Gal4-VP16 UAS-luciferase, luminescence, 20 h. Potency, µM (titrated, usually from 53.6 µM), actives largely listed as inhibitors. 3.5% of 310,000 active;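 note: Gal4-VP16 expression switched on by copper sulfate through the metallothionein promoter; nearly all actives have a fitted effect of over 50% in size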
RORg inh: qHTS for inhibitors of ROR gamma transcriptional activity; Nuclear receptor ROR-gamma (Mus musculus), P51450; Drosophila S2 Gal4-RORgamma UAS-luciferase reporter, 20 h; Potency, µM (doses to about 53.6 µM), actives largely listed as inhibitors; 5.4% of 310,000 active; note: nearly all actives have a fitted effect of over 60% in size
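Schneider cells (Drosophila), stable Gal4 DBD–ROR gamma + UAS-luc; 1 hr cmpd preincubation; Cu2+ induction 700 uM final; 20 hr ambient; luminescence.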
Sfp inh: qHTS Assay for Inhibitors of Bacillus subtilis Sfp phosphopantetheinyl transferase (PPTase); Potency, µM, most hits filed as inhibitors; Biochemical Sfp PPTase activity, qHTS; 3.5% of 310,000 active; 4'-phosphopantetheinyl transferase ffp (Bacillus subtilis), Q9F4F7;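 note: the enzyme is Sfp with the accession as filed and its product quenches rhodamine fluorescence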
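Step 1, compound plus 15 nM Sfp-PPTase, 15 min, room temperature. Step 2, add rhodamine-CoA (5 uM) and BHQ-2-YbbR (12.5 uM). Step 3, read 525/598 nm fluorescence at 0 and 30 min.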
Hits are given with their value; n = inactive; u = inconclusive; x = not tested or not shown; [ ] = dose if it differs, or a comment. A selection: hits, their analogues and other compounds. The true share with any hit is near 12%. Unless noted, calls come from the whole dose curve; as a rule, active = well fitted curve in the direction sought with a large enough effect; inconclusive = small, poorly fitted or top-dose-only effect, or another doubt; inactive = no such curve, though single readings can be large; an effect the other way counts as inactive or inconclusive.

SMILES | ALDH1A1 inh | PLK1 PBD inh | Gal4-VP16 FLuc | RORg inh | Sfp inh
O=C(N/N=C/c1cccs1)c1ccc(NC(=O)c2ccccc2Cl)cc1 | u | n | u | 10µM | n
CCCCNC(=O)C(NC(=O)c1cccnc1OC)C(=O)c1ccccc1 (centres undefined) | x | n | x | x | x
CN(C)CC(CN(C)C)c1ccccn1 | n[13.5 µM] | x | x | x | x
CN(C)c1ccc(NC(=S)NC23CC4CC(CC(C4)C2)C3)cc1 | x | n | 5µM | 2µM | n
O=c1c(-c2ccco2)nc2ccccc2n1C(CCc1ccccc1)c1nc2ccccc2[nH]1 (centres undefined) | x | 2.99µM | x | x | x
Cc1cc(O)ccc1N=Cc1c(C(F)(F)F)[nH][nH]c1=O | u | n | u | 11µM | u
CCOc1ccc(Cl)cc1-c1cc(C(=O)NCc2cccc(C(F)(F)F)c2)[nH]n1 | x | n | x | x | x
Cc1ccc(OCC2Cn3c(nc4c3c(=O)[nH]c(=O)n4C)O2)cc1C (centres undefined) | x | n | n | n | n
O=C1NC(=S)SC1=C1CCCC1 | u | u | u | n | 39.8µM
FC(F)(F)c1cccc(Nc2cc(-c3ccccc3)nc3ncnn23)c1 | x | n | n | 2µM | n
C=CCn1c(-c2csc3c2CCC(C)C3)n[nH]c1=S (centres undefined) | u | n | 2.51µM | 1.41µM | n
O=C(CSc1nc2cc(S(=O)(=O)N3CCOCC3)ccc2o1)Nc1c(F)cccc1F | 4µM | 2.7µM | n | n | 13µM
COc1ccc(-c2ccc(N(C)C)cc2)cc1C1C2C=CCCC2(C)C(=O)N1Cc1ccccc1 (centres undefined) | x | x | n | n | u
O=C(NC(=S)Nc1ccc(N2CCOCC2)cc1)c1ccccc1 | u | n | u | 8.9µM | n
COc1ccc(CN2CCN(C(=O)C3CC(=O)N(C4CCCCCC4)C3)CC2)c(OC)c1OC (centres undefined) | 20µM | n | u | u | n
Oc1c(C(Nc2cccc(C(F)(F)F)c2)c2ccncc2)ccc2cccnc12 (centres undefined) | 18µM | u | 5.6µM | 4µM | n
CC(C)CC(NC(=O)C(COCc1ccccc1)NC(=O)OC(C)(C)C)C(=O)NN (centres undefined) | n | 27µM | n | n | n
CC(=O)c1sc(N/N=C/c2cccc([N+](=O)[O-])c2)nc1C | x | n | n | n | n
O=C1c2ccccc2C(=O)N1CSc1nnc2c3ccccc3n(CCc3ccccc3)c2n1 | 18µM | n | n | n | n
CN(C)C1(CNC(=O)C2CCN(S(=O)(=O)c3cccc(C(F)(F)F)c3)CC2)CCCCC1 | x | n | n | n | n
S=c1[nH]nc(-c2cccnc2)n1Cc1ccccc1 | 14µM | n | u | u | n
Cc1ccc(S(=O)(=O)N2C[C@H]3C(=O)C[C@@H](c4ccccc4)N(S(=O)(=O)c4ccccc4[N+](=O)[O-])[C@H]3C[C@H]2c2ccccc2)cc1 | x | n | x | x | x
S=C(NCc1ccccn1)Nc1ccc(Cl)cc1 | u | n | u | 7.9µM | n
O=C1c2cccc3cc([N+](=O)[O-])cc(c23)C(=O)N1/N=C/c1ccc(O)cc1O | x | n | u | n | n
Cc1ccccc1NC(=S)N/N=C/C(C)c1ccccc1 (centres undefined) | u | n | 8.9µM | 1.8µM | n
SMILES | ALDH1A1 inh | PLK1 PBD inh | Gal4-VP16 FLuc | RORg inh | Sfp inh
O=C1c2ccccc2C(O)(c2ncc[nH]2)N1CCc1ccccc1 (centres undefined) | 14.1µM | n | n | n | n
CCOc1ccc(OCc2ccc(C(=O)N3CCCC(C)C3)cc2)cc1 (centres undefined) | u | n | u | u | n
OCCN(CC#CCC(O)(c1ccccc1)C1CCCC1)CCO (centres undefined) | x | n | n | n | n
CCN(CC)S(=O)(=O)c1ccc(N2CCOCC2)c(NC(=O)c2ccc(N3CCCC3=O)cc2)c1 | x | n | x | x | x
COc1ccc(C=O)c(OC)c1 | u | n | n | n | n
COc1cc2c(cc1OC)CN(C(=S)NC(=O)c1ccccc1)CC2 | n | 23.8µM | 3.16µM | 5.62µM | n
CCCCC/C=C\C/C=C\CCCCCCCC(=O)NCC(=O)O | n | x | n | n | n
CCOC1=C2[C@@H](CN(S(=O)(=O)c3ccc(C)cc3)[C@H]2c2ccccc2Cl)[C@H]2C(=O)NC(=O)[C@H]2C1 | x | n | x | x | x
CCn1c(=N)n(CC(=O)C(C)(C)C)c2ccccc21 | u | n | 3.16µM | u | n
COc1cccc(C(c2nnnn2C2CCCC2)N2CCN(C/C=C/c3ccccc3)CC2)c1OC (centres undefined) | x | n | x | x | x
COC(=O)c1ccccc1NC(=O)Nc1cccs1 | u | n | u | u | 40µM
CCOC(=O)CSC1=C(C#N)C(c2ccccc2)C(C(C)=O)=C(C)N1 (centres undefined) | 32µM | n | n | n | 79µM
CN(C)C(=O)c1ccc(NC(=O)c2cccc(S(=O)(=O)N3CCCc4ccccc43)c2)cc1 | x | n | x | x | x
